# Source: PubChem BioAssay (Tox21)
# “And” between values parts separate entries of the source, which are not always exact repeats. Equal values may be shown once. Records with an inconclusive call do not appear. A call without a number means that no potency is given here. Some compounds were tested as several samples or in several runs, with calls that do not always agree. The source made the active and inactive calls. Unless noted, calls follow the shape of the dose curve; as a rule, active = well fitted curve in the direction sought with a large enough effect in the repeat runs; inconclusive = weak or mixed curves; inactive = no such curve, though single readings can be large; an effect the other way counts as inactive or inconclusive.
# Experiments:
# [1] = biological target: Androgen receptor (Homo sapiens) (UniProt P10275); assay: qHTS assay to identify small molecule antagonists of the androgen receptor (AR) signaling pathway using the MDA cell line in the presence of 0.5 nM R1881 (AID 1259243); also: nearly all actives have a fitted effect of over 50% in size; also: potency is read from the fitted curve at half-maximal effect
# Sequence of Androgen receptor (Homo sapiens) (P10275 whole entry, looked up): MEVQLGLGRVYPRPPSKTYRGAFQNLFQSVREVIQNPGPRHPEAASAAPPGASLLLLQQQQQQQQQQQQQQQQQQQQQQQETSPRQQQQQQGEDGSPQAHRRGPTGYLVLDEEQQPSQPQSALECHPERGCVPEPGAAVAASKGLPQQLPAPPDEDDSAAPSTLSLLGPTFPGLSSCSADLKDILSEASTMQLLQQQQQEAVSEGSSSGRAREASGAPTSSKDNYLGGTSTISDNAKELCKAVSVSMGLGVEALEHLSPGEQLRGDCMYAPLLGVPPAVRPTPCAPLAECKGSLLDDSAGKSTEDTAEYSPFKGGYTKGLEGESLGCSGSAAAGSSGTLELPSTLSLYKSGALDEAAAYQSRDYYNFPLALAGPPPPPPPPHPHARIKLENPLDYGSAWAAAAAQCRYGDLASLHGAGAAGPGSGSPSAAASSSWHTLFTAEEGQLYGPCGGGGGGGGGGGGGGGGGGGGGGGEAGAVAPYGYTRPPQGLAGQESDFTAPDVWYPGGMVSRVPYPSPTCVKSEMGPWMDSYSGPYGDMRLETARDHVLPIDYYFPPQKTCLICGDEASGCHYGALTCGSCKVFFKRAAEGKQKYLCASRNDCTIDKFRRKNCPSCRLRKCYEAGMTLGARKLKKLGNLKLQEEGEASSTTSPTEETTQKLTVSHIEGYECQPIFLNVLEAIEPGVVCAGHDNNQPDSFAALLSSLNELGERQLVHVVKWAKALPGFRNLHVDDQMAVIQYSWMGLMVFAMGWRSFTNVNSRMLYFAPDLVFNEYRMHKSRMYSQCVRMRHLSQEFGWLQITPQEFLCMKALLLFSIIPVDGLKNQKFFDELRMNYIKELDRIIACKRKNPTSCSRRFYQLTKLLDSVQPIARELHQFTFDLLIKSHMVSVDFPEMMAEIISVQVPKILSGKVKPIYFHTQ
# Method in brief: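 Stably transfected MDA-kb2 cells express luciferase from an MMTV promoter bearing both AR and GR response elements. Compounds plus 0.5 nM R1881 (final) were incubated 16 hr at 37C without CO2, then luminescence measured.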
# [2] = biological target: Estrogen receptor (Homo sapiens) (UniProt P03372); assay: qHTS assay to identify small molecule antagonists of the estrogen receptor alpha (ER-alpha) signaling pathway using the BG1 cell line in the presence of 0.1 nM 17-beta-estradiol (AID 1259244); also: nearly all actives have a fitted effect of over 50% in size; also: potency is read from the fitted curve at half-maximal effect
# Sequence of Estrogen receptor (Homo sapiens) (P03372 whole entry, looked up): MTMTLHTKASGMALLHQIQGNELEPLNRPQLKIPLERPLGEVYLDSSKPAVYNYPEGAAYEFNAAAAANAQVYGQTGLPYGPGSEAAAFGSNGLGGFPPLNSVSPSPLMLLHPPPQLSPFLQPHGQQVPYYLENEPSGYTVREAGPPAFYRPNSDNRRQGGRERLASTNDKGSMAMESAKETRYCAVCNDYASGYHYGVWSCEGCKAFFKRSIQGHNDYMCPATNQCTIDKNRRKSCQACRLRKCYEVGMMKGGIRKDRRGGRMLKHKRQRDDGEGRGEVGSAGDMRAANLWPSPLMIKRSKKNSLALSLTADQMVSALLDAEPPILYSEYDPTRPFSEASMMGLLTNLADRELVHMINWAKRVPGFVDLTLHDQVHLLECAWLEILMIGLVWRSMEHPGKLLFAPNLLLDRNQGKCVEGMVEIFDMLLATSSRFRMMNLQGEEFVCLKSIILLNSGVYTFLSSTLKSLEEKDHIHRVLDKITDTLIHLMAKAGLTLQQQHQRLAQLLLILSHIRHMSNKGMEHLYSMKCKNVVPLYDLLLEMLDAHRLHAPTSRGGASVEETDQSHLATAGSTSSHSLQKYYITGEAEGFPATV
# Method in brief: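 Antagonist mode: compounds in DMSO are pinned onto VM7Luc4E2 reporter cells, 0.1 nM final 17beta-estradiol is added, and after 22 h at 37C luciferase luminescence is measured with ONE-Glo.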
# [3] = qHTS assay to identify small molecule phospholipidosis (PLD) inducers (AID 1259344; active = well fitted curve in the direction sought with a large enough effect; an effect the other way counts as inactive or inconclusive)
# Method in brief: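 After 4 h attachment on collagen I, HepG2 cells were dosed with compound alongside LipidTOX Red, kept 24 h at 37 C, fixed, and imaged for lamellar phospholipid pits.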
# [4] = qHTS assay to identify small molecule HDAC inhibitors (AID 1259364); also: potency is read from the fitted curve at half-maximal effect;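 also: wild-type HCT-116 cells with endogenous class I/II HDAC activity; nearly all actives have a fitted effect of over 45% in size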
# Method in brief: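 Cells (HCT-116, wild type) are seeded at 1,500 per well, incubated overnight, treated with compound in DMSO for 2 hr, then developed with HDAC-Glo I/II reagent for 30 min at room temperature.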
# [5] = qHTS assay to identify small molecule agonists of the sonic hedgehog signaling (Shh) pathway - cell viability counter screen (AID 1259366); also: nearly all actives have a fitted effect of over 50% in size
# Method in brief: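 Same-well cytotoxicity read. Gli1-Luc reporter 3T3 cells; compounds 24hr, 37C/5% CO2; CellTiter-Fluor fluorescence.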
# [6] = qHTS assay to identify small molecule agonists of the sonic hedgehog signaling (Shh) pathway (AID 1259368; calls by dose curve;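 also: NIH/3T3-derived 3T3Gli1-Luc cells carrying a stable Gli1-driven firefly luciferase reporter; series mostly up to about 92 µM; nearly all actives have a fitted effect of over 15% in size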)
# Method in brief: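 Cells of a mouse NIH/3T3 clone stably expressing luciferase under the Gli1 transcriptional response element are exposed to test chemicals for 24 hr at 37 C. Pathway activation is detected as a rise in luminescence.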
# [7] = qHTS assay to identify small molecule antagonists of the sonic hedgehog signaling (Shh) pathway (AID 1259369; calls by dose curve; also: nearly all actives have a fitted effect of over 45% in size; also: potency is read from the fitted curve at half-maximal effect)
# Method in brief: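 Cells are plated and held 4hr at 37 C, compounds (DMSO) are pinned in, conditioned medium is added to stimulate the pathway, and after 24hr luciferase reagent is added for 30min before luminescence is read.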
# [8] = qHTS assay to identify small molecule agonists of the androgen receptor (AR) signaling pathway in the presence of an antagonist - cell viability counter screen (AID 1259379);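 also: MDA-kb2 human breast cancer cells carrying an MMTV luciferase reporter; series mostly up to about 92 µM; nearly all actives have a fitted effect of over 25% in size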
# Method in brief: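 Cytotoxicity is assessed by CellTiter-Fluor in MDA-kb2 cells carrying an MMTV-driven luciferase reporter. Cells receive 3.0uM nilutamide plus compounds at 15 concentrations and incubate 16 hr at 37C without CO2 before fluorescence reading.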
# [9] = qHTS assay to identify small molecule agonists of the estrogen receptor beta (ER-beta) signaling pathway - cell viability counter screen (AID 1259380); also: nearly all actives have a fitted effect of over 30% in size; also: potency is read from the fitted curve at half-maximal effect
# Method in brief: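 Cytotoxicity is measured in parallel with the reporter screen: after 16 hr compound exposure at 37C and a 2 hr LiveBLAzer step, CellTiter-Glo is added to the same ER-beta-UAS-bla HEK293T wells and luminescence read after 30 min.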
# [10] = biological target: Androgen receptor (Homo sapiens) (UniProt P10275); assay: qHTS assay to identify small molecule agonists of the androgen receptor (AR) signaling pathway in the presence of an antagonist (AID 1259381; calls by dose curve; also: nearly all actives have a fitted effect of over 15% in size)
# Method in brief: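 Agonist-mode confirmation screen: human MDA-kb2 cells stably expressing luciferase under an MMTV promoter bearing AR and GR response elements, co-treated with 3.0uM nilutamide (final). Luminescence measured after 16hr compound incubation.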
# [11] = qHTS assay to identify small molecule antagonists of the estrogen receptor beta (ER-beta) signaling pathway - cell viability counter screen (AID 1259382); also: series mostly up to about 92 µM; nearly all actives have a fitted effect of over 55% in size
# Method in brief: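 Cytotoxicity counter screen multiplexed with the beta-lactamase antagonist assay: GripTite HEK293T ER-beta-bla cells were treated 16 hr with test chemicals in the presence of 1nM 17-beta-estradiol, and viability was measured by CellTiter-Glo.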
# [12] = biological target: Estrogen receptor (Homo sapiens) (UniProt P03372); assay: qHTS assay to identify small molecule agonists of the estrogen receptor alpha (ER-alpha) signaling pathway in the presence of an antagonist (AID 1259383; calls by dose curve; also: nearly all actives have a fitted effect of over 15% in size; also: potency is read from the fitted curve at half-maximal effect; as to activation: top concentration of the series differs between compounds)
# Method in brief: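 Agonist-mode confirmation in the presence of the ER antagonist ICI-182,780 at 10.0nM final. Breast-derived VM7Luc4E2 reporter cells were exposed to compounds for 22hr, and ERE-driven luciferase was quantified by luminescence.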
# [13] = qHTS assay to identify small molecule agonists or antagonists of the thyroid stimulating hormone receptor (TSHR) signaling pathway - wild type cell line counter screen (AID 1259384; calls by dose curve)
# Method in brief: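 Wild-type HEK293 cells were plated 18 h at 37 C/5% CO2, pin-dosed with compound plus Ro20-1724 medium, held 30 min at room temperature, then given cAMP-d2 and anti-cAMP-cryptate; fluorescence was read after 1 h. Fifteen concentrations, triplicate.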
# [14] = biological target: Thyrotropin receptor (Homo sapiens) (UniProt P16473); assay: qHTS assay to identify small molecule antagonists of the thyroid stimulating hormone receptor (TSHR) signaling pathway (AID 1259385; calls by dose curve; also: nearly all actives have a fitted effect of over 20% in size)
# Sequence of Thyrotropin receptor (Homo sapiens) (P16473 whole entry, looked up): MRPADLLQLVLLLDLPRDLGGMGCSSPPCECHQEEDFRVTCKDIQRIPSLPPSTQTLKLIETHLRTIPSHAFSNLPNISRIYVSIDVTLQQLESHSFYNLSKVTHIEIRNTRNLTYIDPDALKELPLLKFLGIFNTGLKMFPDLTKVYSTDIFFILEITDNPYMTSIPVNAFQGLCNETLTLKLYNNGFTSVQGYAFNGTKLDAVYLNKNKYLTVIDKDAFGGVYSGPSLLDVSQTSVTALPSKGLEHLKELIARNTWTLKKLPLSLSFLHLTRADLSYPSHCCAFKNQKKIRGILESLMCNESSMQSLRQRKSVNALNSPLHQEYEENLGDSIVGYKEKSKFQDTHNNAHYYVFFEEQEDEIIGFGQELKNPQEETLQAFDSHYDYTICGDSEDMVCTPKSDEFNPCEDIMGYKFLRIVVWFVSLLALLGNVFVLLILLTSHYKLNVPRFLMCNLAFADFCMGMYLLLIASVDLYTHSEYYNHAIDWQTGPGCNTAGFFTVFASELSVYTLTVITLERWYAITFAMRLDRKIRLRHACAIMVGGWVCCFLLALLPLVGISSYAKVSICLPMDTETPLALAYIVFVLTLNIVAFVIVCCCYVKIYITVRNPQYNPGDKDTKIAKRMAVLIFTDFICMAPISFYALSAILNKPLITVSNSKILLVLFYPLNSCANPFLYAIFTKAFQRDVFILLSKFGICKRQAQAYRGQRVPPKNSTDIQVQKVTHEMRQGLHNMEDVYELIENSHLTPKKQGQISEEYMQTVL
# Method in brief: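 TSHR-HEK293 cells were plated and held 18 h at 37C/5% CO2, then given compound plus Ro20-1724 and stimulated with TSH at 1.5 ng/mL final. After 30 min at room temperature, cAMP was detected with cAMP-d2/anti-cAMP-cryptate (1 h) by fluorescence.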
# [15] = qHTS assay to identify small molecule HDAC inhibitors - cell viability counter screen (AID 1259365); also: series mostly up to about 92 µM; nearly all actives have a fitted effect of over 50% in size
# Method in brief: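 After overnight seeding at 1,500 cells per well, wild-type HCT-116 cultures took up compounds in DMSO for 2hr at 37 C. Viable cell content came from luminescence with CellTiter-Glo.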
# [16] = qHTS assay to identify small molecule antagonists of the sonic hedgehog signaling (Shh) pathway - cell viability counter screen (AID 1259367); also: nearly all actives have a fitted effect of over 55% in size; also: potency is read from the fitted curve at half-maximal effect
# Method in brief: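 Conditioned medium drove Shh signaling in 3T3 Gli1-Luc cells exposed to compounds at 37C and 5% CO2. Viability was determined from CellTiter-Fluor fluorescence, with reagent incubated 1 hr after 23 hr of treatment.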
# [17] = qHTS assay to identify small molecule agonists of the estrogen receptor alpha (ER-alpha) signaling pathway in the presence of an antagonist - cell viability counter screen (AID 1259386);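 also: series mostly up to about 92 µM; cells exposed to compounds for 22 h at 37 °C before the viability read; nearly all actives have a fitted effect of over 30% in size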
# Method in brief: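 Cytotoxicity was measured in parallel with the ERE-luciferase agonist screen, in the same wells. The cells were VM7Luc4E2, which endogenously express ER-alpha, and treatment was with compounds plus 10.0nM ICI-182,780 for 22hr.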
# [18] = biological target: Estrogen receptor beta (Homo sapiens) (UniProt Q92731); assay: qHTS assay to identify small molecule agonists of the estrogen receptor beta (ER-beta) signaling pathway (AID 1259377; active = well fitted activation curve with a large enough effect in the signal ratio in the repeat runs, not every such curve was filed as active; the % refers to the signal ratio)
# Sequence of Estrogen receptor beta (Homo sapiens) (Q92731 whole entry, looked up): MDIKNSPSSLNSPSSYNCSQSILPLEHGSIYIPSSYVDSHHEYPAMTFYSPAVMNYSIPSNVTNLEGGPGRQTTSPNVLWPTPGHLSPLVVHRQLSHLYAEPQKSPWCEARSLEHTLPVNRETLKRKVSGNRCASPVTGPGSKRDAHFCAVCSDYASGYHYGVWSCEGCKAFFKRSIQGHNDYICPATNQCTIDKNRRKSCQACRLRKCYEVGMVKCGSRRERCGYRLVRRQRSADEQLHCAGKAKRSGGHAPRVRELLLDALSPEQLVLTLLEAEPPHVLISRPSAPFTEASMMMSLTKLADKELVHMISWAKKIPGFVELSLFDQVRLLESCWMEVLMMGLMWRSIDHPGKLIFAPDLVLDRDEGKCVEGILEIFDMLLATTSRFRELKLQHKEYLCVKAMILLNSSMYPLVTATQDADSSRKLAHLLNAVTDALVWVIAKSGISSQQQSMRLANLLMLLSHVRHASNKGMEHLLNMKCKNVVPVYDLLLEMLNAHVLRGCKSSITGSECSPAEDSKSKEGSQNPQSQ
# Method in brief: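 Read-out: beta-lactamase FRET fluorescence. Cell line: ER-beta-UAS-bla HEK293T in 2% charcoal-stripped FBS. Exposure: 16 hr at 37C. Substrate step: 2 h at room temperature.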
# [19] = biological target: Estrogen receptor beta (Homo sapiens) (UniProt Q92731); assay: qHTS assay to identify small molecule antagonists of the estrogen receptor beta (ER-beta) signaling pathway (AID 1259378; active = well fitted inhibition curve with a large enough effect in the signal ratio in the repeat runs, not every such curve was filed as active; the % refers to the signal ratio)
# Method in brief: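 ER-beta-UAS-bla HEK293T (GripTite) cells in 2% charcoal-stripped FBS medium were preincubated 6 hr at 37C, dosed with compound, then stimulated with 1 nM E2 (final) for 16 hr; beta-lactamase reporter read by B/G FRET fluorescence after 2 hr substrate loading.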
SMILES,Potency [1],Potency [2],outcome [3],Potency [4],Potency [5],Potency [6],Potency [7],Potency [8],Potency [9],Potency [10],Potency [11],Potency [12],outcome [13],Potency [14],Potency [15],Potency [16],Potency [17],Potency [18],Potency [19],PLD induction [3]
COc1cc2c(cc1OC)-c1cc(=Nc3c(C)cc(C)cc3C)n(C)c(=O)n1CC2,inactive,inactive,inactive,inactive,inactive,inactive,0.596 µM (active),inactive,inactive,inactive,inactive,inactive,inactive,inactive,,,,,,
C=CCNc1nc(NCC=C)nc(N2CCN(C(c3ccc(F)cc3)c3ccc(F)cc3)CC2)n1,10.6 µM (active),11.9 µM (active),,,inactive,inactive,inactive,,,inactive,inactive,inactive,inactive,,inactive,inactive,inactive,,,
Cc1oncc1C(=O)Nc1ccc(C(F)(F)F)cc1,,inactive,inactive,2.43 µM (active) and 1.88 µM (active),inactive,,,inactive,inactive,,,3.06 µM (active) and inactive,inactive,inactive,inactive,61.1 µM (active) and inactive,inactive,inactive,,
CCC(C)(C)C1CCC(O)CC1 (configuration not stated),,inactive,,,inactive,,inactive,inactive,inactive,,,inactive,inactive,,inactive,inactive,,,,
CN(C(=O)C(Cl)Cl)c1ccc(OC(=O)c2ccco2)cc1,,,inactive,inactive,inactive,inactive,inactive,inactive,inactive,inactive,inactive,,inactive,inactive,inactive,inactive,,inactive,,
Fc1ccccc1[C@@H](F)COC1CCC(Nc2ncnc3[nH]ncc23)CC1 (some centres not stated),15.4 µM (active),,,inactive,inactive,inactive,12.2 µM (active),,68.6 µM (active),inactive,,,inactive,,,,,,,
CC1(C)O[C@@H]2C[C@H]3[C@@H]4CCC5=CC(=O)C=C[C@]5(C)[C@H]4[C@@H](O)C[C@]3(C)[C@]2(C(=O)CO)O1,,inactive,,inactive,inactive,inactive,inactive,inactive,inactive,,,inactive,inactive,inactive,inactive,inactive,inactive,inactive,inactive,
COC(=O)CC(=O)C(C)(C)C,,inactive,,inactive,inactive,inactive,inactive,inactive,,,,inactive,inactive,inactive,inactive,inactive,inactive,,,
C=CC(C)=CCC=C(C)C,,,,inactive,inactive,inactive,,inactive,inactive,,inactive,,,,inactive,inactive,,inactive,inactive,
O=C(CCCCCCCCC#CI)Oc1ccccc1,inactive,,,,inactive,inactive,inactive,inactive,inactive,inactive,inactive,,inactive,,inactive,inactive,inactive,inactive,inactive,8.17% [at 7.66 µM] (inactive)
